According to paper PMC5540273 (PLoS ONE, 2017):

test system: T1, PYK2; details: concentration: 1 μM, replicates: in singlicate; n = 1
T1 construct: gene PTK2B
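Also: KINOMEscan kinase panel screen.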

| SMILES | %Inh |
| --- | --- |
| COc1ccc(Nc2nccc(N3CCC(NC(=O)C(C)c4ccc(Cl)cc4)CC3)n2)cc1 (stereo not drawn) [GSK1379812] | 0% |
| CC(=O)c1c(C)c2cnc(Nc3ccc(N4CCNCC4)cn3)nc2n(C2CCCC2)c1=O | 0% |
| Nc1nccc(-c2c(-c3ccc(F)cc3)ncn2C2CCN(Cc3ccccc3)CC2)n1 [SB-219980] | 0% |
| Fc1ccc(-c2nc3n(c2-c2ccncc2)CCS3)cc1 [GI98581] | 3% |
| COc1cccc(CNC(=O)NC2CCN(c3ccnc(Nc4ccc(F)cc4)n3)C2)c1 (stereo not drawn) [GSK1379723] | 3% |
| c1ccc(-c2ccnc3[nH]ccc23)cc1 [SB-693578] | 5% |
| Cc1ccc(NC(=O)c2ccc(Cl)cc2)cc1-c1ccc(C(=O)Nc2ccncc2)cc1 [GSK1398467] | 18% |
| CNCc1ccc2nc(NC(=O)c3ccc(C(C)(C)C)cc3)cn2c1 | 7% |
| COc1ccc(-c2coc3ccc(-c4nnc(C)o4)cc23)cc1 | 0% |
| O=C(Nc1n[nH]c2nc(-c3ccco3)c(Br)cc12)C1CCN(Cc2ccccc2)C1.O=C(O)[C@H](O)[C@@H](O)C(=O)O (stereo not drawn) [SB-742034] | 6% |
| Cc1c(Cn2c(C)c(C)n3c(=O)cc(N4CCOCC4)nc23)cccc1C(F)(F)F [GSK2328680] | 10% |
| COC(=O)C(NC(=O)NC1CCN(c2ccnc(Nc3ccc(F)cc3)n2)C1)c1ccccc1 (stereo not drawn) [GSK1379712] | 0% |
| Cc1ccc(NC(=O)Nc2ccc(Cl)cc2)cc1-c1ccc(C(=O)Nc2ccncc2)cc1 [GSK1398472] | 15% |
| Cc1ccc(-c2nc(Nc3ccncc3)c3ccccc3n2)s1 [GSK189015] | 0% |
| CC(C)c1cc(-c2ccc3c(N)n[nH]c3c2)nc(N)n1 [GSK2250882] | 28% |
| CC(=O)c1cccc(NC(=O)NC2CCN(c3ccnc(Nc4ccc(F)cc4)n3)C2)c1 (stereo not drawn) [GSK1379710] | 26% |
| Cc1ccccc1Cn1ccn2c(=O)cc(N3CCOCC3)nc12 [GSK2269905] | 0% |
| CNc1nc(-c2ccc3c(N)n[nH]c3c2)cc(N2C[C@@H](C(=O)Nc3ccccc3)CC[C@H]2C)n1 [GSK2298859] | 0% |

| SMILES | %Inh |
| --- | --- |
| Fc1ccc(-c2nc[nH]c2-c2ccncc2)cc1 [SB-217360] | 0% |
| Cc1cccc2c(-c3ccncn3)c(-c3ccc(F)cc3)nn12 [GW515532] | 0% |
| COc1ccc(Nc2nccc(NCCNC(=O)Nc3cc(C)ccc3C)n2)cc1 [GSK1379899] | 0% |
| CS(=O)(=O)CCNCc1nc(-c2ccc3ncnc(Nc4ccc(OCc5ccccc5)c(Cl)c4)c3c2)cs1.Cl [GW582764] | 1% |
| NS(=O)(=O)c1cccc(N/C=C2\C(=O)Nc3ccc(S(=O)(=O)Cc4c(Cl)cccc4Cl)cc32)c1 [GSK398099] | 19% |
| CC(=O)c1c(C)c2cnc(Nc3ccn(C)n3)nc2n(C2CCCC2)c1=O | 0% |
| Cn1cncc1-c1cc2c(Nc3ccc(OCc4ccccc4)cc3)ncnc2cn1 [GW281179] | 9% |
| COc1ccc(CSc2nnc(-c3ccc4c(c3)CCO4)o2)cc1 | 0% |
| CN1c2ccc(-c3ccc(C(N)=O)cc3)cc2-c2[nH]ncc2S1(=O)=O | 0% |
| CC(C)c1ccc(O)cc1Nc1ccnc2ccc(C(F)(F)F)cc12 [GW482059] | 0% |
| O=C(Nc1n[nH]c2nc(-c3cccs3)c(Br)cc12)C1CCCC1 [SB-743341] | 0% |
| CS(=O)(=O)CCNCc1nc(-c2ccc3ncnc(Nc4ccc5c(cnn5Cc5ccccc5)c4)c3c2)cs1.Cl.Cl [GW569716] | 0% |
| Cl.Cl.Cl.N#Cc1ccc(CCNc2nccc(-c3cccc(CN4CCNCC4)c3)n2)cc1 [GSK2137462] | 0% |
| Fc1ccc(-c2nn3cccc(F)c3c2-c2ccncc2)cc1 [GW475620] | 0% |
| COc1ccc(CSc2nnc(-c3ccc4ncsc4c3)o2)cc1C(F)(F)F | 0% |
| Cc1ccc(NC(=O)Nc2ccccc2F)cc1-c1ccc(C(=O)Nc2ccncc2)cc1 [GSK1398477] | 0% |
| O=C1NC(=O)C(c2ccc(Cl)cc2)=C1Nc1cccc(Cl)c1 [SB-317651] | 0% |
| CNc1nc(-c2ccc3c(N)n[nH]c3c2)cc(N2C[C@@H](C(=O)NC3CCCCC3)OC[C@H]2C)n1 [GSK2375584] | 15% |

test system: QSK; details: concentration: 1 μM, replicates: in singlicate; n = 1

| SMILES | %Inh |
| --- | --- |
| COc1ccc(Nc2nccc(N3CCC(NC(=O)C(C)c4ccc(Cl)cc4)CC3)n2)cc1 (stereo not drawn) [GSK1379812] | 0% |
| CC(=O)c1c(C)c2cnc(Nc3ccc(N4CCNCC4)cn3)nc2n(C2CCCC2)c1=O | 0% |
| Nc1nccc(-c2c(-c3ccc(F)cc3)ncn2C2CCN(Cc3ccccc3)CC2)n1 [SB-219980] | 0% |
| Fc1ccc(-c2nc3n(c2-c2ccncc2)CCS3)cc1 [GI98581] | 11% |
| COc1cccc(CNC(=O)NC2CCN(c3ccnc(Nc4ccc(F)cc4)n3)C2)c1 (stereo not drawn) [GSK1379723] | 2% |
| c1ccc(-c2ccnc3[nH]ccc23)cc1 [SB-693578] | 15% |
| Cc1ccc(NC(=O)c2ccc(Cl)cc2)cc1-c1ccc(C(=O)Nc2ccncc2)cc1 [GSK1398467] | 0% |
| CNCc1ccc2nc(NC(=O)c3ccc(C(C)(C)C)cc3)cn2c1 | 12% |
| COc1ccc(-c2coc3ccc(-c4nnc(C)o4)cc23)cc1 | 0% |
| O=C(Nc1n[nH]c2nc(-c3ccco3)c(Br)cc12)C1CCN(Cc2ccccc2)C1.O=C(O)[C@H](O)[C@@H](O)C(=O)O (stereo not drawn) [SB-742034] | 26% |
| Cc1c(Cn2c(C)c(C)n3c(=O)cc(N4CCOCC4)nc23)cccc1C(F)(F)F [GSK2328680] | 6% |
| COC(=O)C(NC(=O)NC1CCN(c2ccnc(Nc3ccc(F)cc3)n2)C1)c1ccccc1 (stereo not drawn) [GSK1379712] | 6% |
| Cc1ccc(NC(=O)Nc2ccc(Cl)cc2)cc1-c1ccc(C(=O)Nc2ccncc2)cc1 [GSK1398472] | 1% |
| Cc1ccc(-c2nc(Nc3ccncc3)c3ccccc3n2)s1 [GSK189015] | 6% |
| CC(C)c1cc(-c2ccc3c(N)n[nH]c3c2)nc(N)n1 [GSK2250882] | 4% |
| CC(=O)c1cccc(NC(=O)NC2CCN(c3ccnc(Nc4ccc(F)cc4)n3)C2)c1 (stereo not drawn) [GSK1379710] | 4% |
| Cc1ccccc1Cn1ccn2c(=O)cc(N3CCOCC3)nc12 [GSK2269905] | 0% |
| CNc1nc(-c2ccc3c(N)n[nH]c3c2)cc(N2C[C@@H](C(=O)Nc3ccccc3)CC[C@H]2C)n1 [GSK2298859] | 18% |

| SMILES | %Inh |
| --- | --- |
| Fc1ccc(-c2nc[nH]c2-c2ccncc2)cc1 [SB-217360] | 17% |
| Cc1cccc2c(-c3ccncn3)c(-c3ccc(F)cc3)nn12 [GW515532] | 0% |
| COc1ccc(Nc2nccc(NCCNC(=O)Nc3cc(C)ccc3C)n2)cc1 [GSK1379899] | 0% |
| CS(=O)(=O)CCNCc1nc(-c2ccc3ncnc(Nc4ccc(OCc5ccccc5)c(Cl)c4)c3c2)cs1.Cl [GW582764] | 0% |
| NS(=O)(=O)c1cccc(N/C=C2\C(=O)Nc3ccc(S(=O)(=O)Cc4c(Cl)cccc4Cl)cc32)c1 [GSK398099] | 11% |
| CC(=O)c1c(C)c2cnc(Nc3ccn(C)n3)nc2n(C2CCCC2)c1=O | 0% |
| Cn1cncc1-c1cc2c(Nc3ccc(OCc4ccccc4)cc3)ncnc2cn1 [GW281179] | 0% |
| COc1ccc(CSc2nnc(-c3ccc4c(c3)CCO4)o2)cc1 | 0% |
| CN1c2ccc(-c3ccc(C(N)=O)cc3)cc2-c2[nH]ncc2S1(=O)=O | 14% |
| CC(C)c1ccc(O)cc1Nc1ccnc2ccc(C(F)(F)F)cc12 [GW482059] | 0% |
| O=C(Nc1n[nH]c2nc(-c3cccs3)c(Br)cc12)C1CCCC1 [SB-743341] | 4% |
| CS(=O)(=O)CCNCc1nc(-c2ccc3ncnc(Nc4ccc5c(cnn5Cc5ccccc5)c4)c3c2)cs1.Cl.Cl [GW569716] | 9% |
| Cl.Cl.Cl.N#Cc1ccc(CCNc2nccc(-c3cccc(CN4CCNCC4)c3)n2)cc1 [GSK2137462] | 9% |
| Fc1ccc(-c2nn3cccc(F)c3c2-c2ccncc2)cc1 [GW475620] | 0% |
| COc1ccc(CSc2nnc(-c3ccc4ncsc4c3)o2)cc1C(F)(F)F | 0% |
| Cc1ccc(NC(=O)Nc2ccccc2F)cc1-c1ccc(C(=O)Nc2ccncc2)cc1 [GSK1398477] | 20% |
| O=C1NC(=O)C(c2ccc(Cl)cc2)=C1Nc1cccc(Cl)c1 [SB-317651] | 1% |
| CNc1nc(-c2ccc3c(N)n[nH]c3c2)cc(N2C[C@@H](C(=O)NC3CCCCC3)OC[C@H]2C)n1 [GSK2375584] | 0% |
